Screening results (PubChem BioAssay)
ALOX15B inhib: blocks human 15-lipoxygenase 2 activity; purified 15hLO-2, xylenol orange hydroperoxide absorbance; Potency, µM (series often up to 57.1 µM), for the others: top-dose activity change, negative = inhibition, actives largely listed as inhibitors; 110,000 compounds, 0.56% hits; AID 881; note: potency is the fitted concentration of half-maximal effect; nearly all actives have a fitted effect of over 60% in size
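Enzyme 50 nM, AA 45 uM, 25 mM Hepes pH 7.5 + 0.01% Triton X-100; cpd preinc 15 min RT, rxn 90 min RT; stop/detect with 200 uM XO + 300 uM Fe(II) in 50 mM H2SO4, 30 min; A573/A405.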
12-hLO inh: blocks human 12-lipoxygenase activity; purified 12-hLO, xylenol orange hydroperoxide absorbance; P18054; 150,000 compounds, 0.12% hits; Potency, µM (highest dose often 57.1 µM), for the others: at the top dose activity change, negative = inhibition, actives largely listed as inhibitors; note: potency is the fitted concentration of half-maximal effect; nearly all actives have a fitted effect of over 55% in size
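Hydroperoxide output read as Fe(III)-xylenol orange absorbance, 573-to-405 nm ratio, after 30 min reaction with 40 uM arachidonic acid. Enzyme: 150 nM purified human 12hLO, 15 min compound preincubation; 25 mM Hepes pH 7.0, room temperature.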
PNC assembly inh: blocks assembly of the perinucleolar compartment; 140,000 compounds, 3.1% hits; PC3M PTB-GFP, PNC prevalence imaging, 16 h; active compounds read low; activity change (PNC), negative = inhibition, % at 10 µM;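 active = readout at or below -70, meaning at least 70% loss of cells showing the perinucleolar compartment, a nuclear body marking cancer cells; inconclusive = readout between -30 and a set limit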;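 note: plate controls were DMSO wells for no effect and camptothecin positive control wells for full effect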
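PC3M cells stably expressing PTB-GFP, 750–1000 cells/well, treated 16 h at 37 °C with compound (23 nl of library stock), in duplicate. After paraformaldehyde fixation and Hoechst stain, imaged at 20x; PNC prevalence scored by image analysis.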
Active calls of the source: *; [ ] = dose if it differs, or a comment. An excerpt weighted towards active compounds, which were near 3.2% of everything screened. Unless noted, calls come from the whole dose curve; as a rule, active = well fitted curve in the direction sought with a large enough effect; inconclusive = small, poorly fitted or top-dose-only effect, or another doubt; inactive = no such curve, though single readings can be large; an effect the other way counts as inactive or inconclusive. Unless noted, % is set by controls: 0 for no effect and ±100 for the full control effect.

Results for CCOc1ccc2c(c1)OC(c1ccccc1)(C(F)(F)F)NC2=O (stereo unspecified) ?
12-hLO inh: 1%; PNC assembly inh: -26

Results for Cn1c(CN2CCCC2)nc2cc(NC(=O)c3cccs3)ccc21 ?
12-hLO inh: 5%; PNC assembly inh: 54

What do the screens show for `CN(C)c1ncnc2ccc(-c3ccccc3C#N)cc12`?
ALOX15B inhib: 7%; 12-hLO inh: 5%

Results for COc1cccc(Cn2c(=O)c(CCc3ccccc3)nc3cnc(N4CCOCC4)nc32)c1 ?
ALOX15B inhib: -2%

What do the screens show for `Cc1nn(Cc2ccc(Cl)cc2)c(C)c1NC(=O)Cn1nc([N+](=O)[O-])c(Cl)c1C`?
ALOX15B inhib: -17%; 12-hLO inh: -9%; PNC assembly inh: 1

What do the screens show for `Cc1cc(S(=O)(=O)Nc2ccccc2C(=O)O)ccc1Cl`?
ALOX15B inhib: -3%; 12-hLO inh: 0%; PNC assembly inh: -117*

Results for O=c1c(-c2ccccc2)nc2cnc(Oc3cccc(Cl)c3)nc2n1C1CC1 ?
ALOX15B inhib: -3%

Results for Cc1cc(NC(=O)CSc2nc(-c3cccs3)cc(C(F)(F)F)n2)no1 ?
ALOX15B inhib: -4%; 12-hLO inh: 5%; PNC assembly inh: -97*

Results for C=CCNC(=S)Nc1cccc2ccccc12 ?
ALOX15B inhib: -12%; 12-hLO inh: -9%; PNC assembly inh: -96*

What do the screens show for `CCN(CC)C(=O)CN(C#N)c1nc(OC)nc(N(C)C)n1`?
ALOX15B inhib: -2%; 12-hLO inh: 3%; PNC assembly inh: -82*

How did c1ccc(SCCSc2ccccc2)cc1 do in these assays?
ALOX15B inhib: 2%; 12-hLO inh: -1%

How did N/C(=N\OS(=O)(=O)c1ccc(Br)cc1)c1ccncc1 do in these assays?
ALOX15B inhib: 3%; 12-hLO inh: -3%; PNC assembly inh: inconclusive

What do the screens show for `CC(C)OC(=O)CSc1nnc(-c2ccncc2)n1N`?
ALOX15B inhib: 3%; 12-hLO inh: -1%; PNC assembly inh: -24

How did C=CCOc1c(Cl)cc(CNc2ccc(N(C)C)cc2)cc1OC do in these assays?
ALOX15B inhib: -7%; 12-hLO inh: inconclusive; PNC assembly inh: inconclusive
